Data from PubChem BioAssay.
Calls of active or inactive are those of the source.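 How the source made its calls, unless noted: active means mean z-score across replicates of 1.96 or higher in either the MELAS or the Rieske mutant cell line; inactive means the rest.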

Tests used:
[1] = survival rescue of mitochondrial mutant cells in low glucose, primary screen, MELAS cybrids, Rieske KO mouse fibroblasts, CellTiter-Glo (AID 1508586);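 further: test concentration not given here; z relative to plate mean and SD of compound and empty wells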
[2] = viability rescue of complex I mutant cybrids, primary screen, cell-based, galactose medium, ATP luminescence (AID 1645843;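 active means z-score of at least 1.8 in each of two replicates, scored against plate mean and spread of sample wells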;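 further: positive z means more ATP and so rescue of galactose-driven cybrid death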); conditions: complex I mutant cybrid cells, 72 h, stronger effect = higher value
[3] = MELAS cybrid survival, CellTiter-Glo 48 h, stronger effect = higher value
[4] = Rieske KO mouse fibroblast survival, CellTiter-Glo 72 h

| SMILES | z-score [1, 3] | z-score [1, 4] | z-score [2] |
| --- | --- | --- | --- |
| Cc1csc(-c2cc(C(=O)NCCC3CCCN3C)cc(S(=O)(=O)N3CCOCC3)c2)c1 (configuration not stated) | 4.59 (active) | -0.54 | -1.3 (inactive) |
| Cc1c(CN2CC(=O)N(Cc3ccccc3)CC(O)C2)c(=O)n(-c2ccccc2)n1C (configuration not stated) | 0.325 (inactive) | -0.72 | 0.83 (inactive) |
| CC(C)CCN1C(=O)N(CCN(C)C)C(=O)C12CCN(Cc1cn(C)c3ccccc13)CC2 | -0.333 (inactive) | -0.689 | 0.81 (inactive) |
| Cn1nc(C(=O)NCc2cccnc2)c2c1CCN(Cc1ccc3c(c1)Cc1ccccc1-3)C2 | -0.134 (inactive) | -0.0827 | 0.125 (inactive) |
| Cc1nc2sccn2c1CN1CCC2(CC1)C(=O)N(CC(C)C)C(=O)N2CCc1ccccc1 | -0.397 (inactive) | -0.675 | 0.34 (inactive) |
| COc1ccc(C(=O)N2CCN3C(=O)[C@H](COCc4ccccc4)NC(=O)[C@H]3C2)cc1 | 1.06 (inactive) | -0.655 | -0.43 (inactive) |
| CCOC(=O)c1csc(CCNC2CCc3c(c(C(=O)N4CCc5ccccc5C4)nn3C)C2)n1 (configuration not stated) | -0.249 (inactive) | 0.117 | -1.24 (inactive) |
| CC(C)CNC(=O)[C@@H]1C[C@H](CN2CCOCC2)CN(Cc2ccc(O)cc2)C1 | -0.104 (inactive) | -0.186 | -0.31 (inactive) |
| COC(=O)c1c(NC(C)=O)c2cc(NC3CCOCC3)cnc2n1CCc1ccc(OC)cc1 | -0.209 (inactive) | 0.565 | 0.445 (inactive) |
